CDC25B-CDK2 inh – human CDC25B-CDK2/CyclinA binding inhibition. P30305+P24941. HTRF CDC25B-CDK2/CyclinA binding, anti-His/anti-Flag; stronger effect = higher value. z-score (concentration not given with the values). 94,000 tested, 0.72% active. AID 1259370; in the data active = z-score above about 3.2
HIV TAR-Tat – HIV-1 TAR-Tat binding disruption; HIV-1 TAR RNA, Tat peptide displacement FRET; stronger effect = higher value; z-score (test concentration not listed); 100,000 tested, 0.6% active; active = z-score of 3 or more in at least 2 runs
* hit, by the source's call; x = no result shown. An excerpt weighted towards active compounds, which were near 0.93% of everything screened.

SMILES	CDC25B-CDK2 inh	HIV TAR-Tat
CC1CN(C(=O)N2CCC(C(=O)NC3CCCc4ccccc43)CC2)c2cc(Cl)ccc2O1 (stereo not given)	x	-2.14
CC(C)N(C(=S)Nc1ccc2nc3c4ccccc4c4ccccc4c3nc2c1)C(C)C	10.1*	x
COc1cccc2c1NC(c1cccc3ccccc13)C1CC=CC21 (stereo not given)	-0.13	6.36*
Cc1nnc(SCC(=O)Nc2ncc3c(n2)CC(c2ccco2)CC3=O)s1 (stereo not given)	4.23	-1.45
COC(=O)c1cccc(NC(=O)Nc2ccccc2)c1	-2.01	x
O=C(Nc1ccc2c(c1)OCO2)c1cccn1-c1nnc(N2CCCCC2)s1	x	0.88
O=C(Nc1ccc(F)cc1)c1ccc(Cn2nc(N3CCN(c4ccc(F)cc4)CC3)ccc2=O)o1	x	0.64
CCC1CCCCN1CCCNC(=O)C1CCCN(S(=O)(=O)N2CCCCC2)C1 (stereo not given)	x	4.48*
CSc1nc(C)cc(Nc2ccc(N3CCC(C)CC3)cc2)n1	-0.87	0.65
Cc1ccc(-c2nn3c(C)nnc3s2)cc1	-0.67	0.49
CC12CCC(C(=O)N3CCOCC3)(OC1=O)C2(C)C (stereo not given)	-0.78	x
COc1ccc(-c2coc3cc(O)ccc3c2=O)c(OC)c1O	x	0.53
CCCC(=O)N1c2ccccc2C(=C2SC(C(=O)OC)=C(C(=O)OC)S2)C(=S)C1(C)C	-4.61	0.88
Cc1ccc(N(C)S(=O)(=O)c2ccc3c(c2)NC(=O)C(C)CS3)cc1 (stereo not given)	x	-1.48
Cc1ccc(-c2onc(C)c2C)cc1S(=O)(=O)N1CCCN(Cc2ccc(F)cc2)C1	x	1
CCc1nnc2sc(NC(=O)C3CCCCC3)nn12	-0.49	-0.12
COc1ccc(-c2c(N)n[nH]c2C)cc1OC	-2.18	0.76
O=C(O)c1cc(-c2ccco2)nc2ccc(Br)cc12	x	6.36*
O=c1[nH]c2ccc(NCc3cc(Br)ccc3OCc3ccccc3)cc2[nH]1	13*	-3.08
CC1CC(C)CN(c2cc(NCC(=O)O)c3c4c(onc24)-c2ccccc2C3=O)C1 (stereo not given)	12.3*	-5.77
O=C(NCc1cccs1)C1CCN(c2nnc(N3CCCCC3=O)s2)CC1	x	1.31
O=S(=O)(c1ccccc1)n1nc(-c2ccco2)nc1NCc1ccc(Cl)cc1	-2.07	1.83
Nc1ccc(-c2nc3ccccc3s2)c(Cl)c1	7.13	-2.13
COc1ccc(OC)c(C2CC(=O)N3CN(c4ccc(Br)cc4)CSC3=C2C#N)c1 (stereo not given)	4.52*	-0.7
COc1cc(C2CC(=O)N3CN(Cc4ccco4)CSC3=C2C#N)ccc1OCc1ccccc1 (stereo not given)	-0.88	-1.24
SMILES	CDC25B-CDK2 inh	HIV TAR-Tat
COc1ccc(OC)c(NC(=O)C2CCCN(S(=O)(=O)c3ccc4c(c3)oc(=O)n4C)C2)c1 (stereo not given)	0.37	0.92
CC(C)CNc1cc(N2CCCC2)c2noc3c2c1C(=O)c1ccccc1-3	-1.2	0.45
CCCN1CCN(c2cc(NCCO)c3c4c(onc24)-c2ccccc2C3=O)CC1	-3.65	2.86
Cc1c(C(=O)O)sc2ncnc(NC3CCCCC3)c12	x	5.98*
C=CCNC(=O)C1(c2cccs2)CCOCC1	x	1.08
CCCNC(=O)CCCc1nnc2n(CCC)c(=O)c3sccc3n12	-2.05	-1.01
c1coc(C2Oc3ccccc3C3CC(c4cccs4)=NN32)c1 (stereo not given)	-1.52	x
Cc1c(C(=O)O)sc2ncnc(Nc3ccc(C(C)C)cc3)c12	x	2.58
O=C(CSc1nc2ccccc2c(=O)[nH]1)N1CCc2ccccc21	x	14.4*
CCN(CC)C(=O)C1c2ccccc2C(=O)N(C)C1c1cn(C)c2ccccc12 (stereo not given)	-3.27	x
O=C1CC(c2nc3ccccc3n2Cc2ccc(F)cc2)CN1Cc1ccccc1 (stereo not given)	-1.94	-0.72
CCN(CC)C(=O)c1oc2ccccc2c1NC(=O)c1ccc2c(c1)OCO2	x	7.04*
COc1ccc(C2CC(=O)N3CN(CCC(C)C)CSC3=C2C#N)cc1OC (stereo not given)	4.73*	0.22
Cn1c(C(=O)NCc2ccccc2Br)cc2oc3ccccc3c21	10.1*	-0.04
Cn1cc(S(=O)(=O)N2CCOCC2)cc1C(=O)N1CCN(c2ccccn2)CC1	x	1.1
COCCCN(Cc1cccs1)S(=O)(=O)c1cc(-c2cc(C)no2)ccc1C	x	1.28
O=C(Nc1ccccc1SCc1cc(=O)n2c3c(sc2n1)CCCC3)c1ccco1	x	-1.01
COc1ccc(Oc2ccc([N+](=O)[O-])cc2-c2nc(-c3ccccn3)no2)cc1	-1.48	x
CCOc1ccc(Nc2nc(-c3ccccn3)cs2)cc1	18.8*	x
CCn1c2ccccc2c2cc(CN3CCN(S(C)(=O)=O)CC3)ccc21	0.07	0
COc1ccc(NC(=O)Cn2nc3c(cc2=O)CCC3)cc1Cl	0.37	13.3*
CCCCCCCCCCCCCCCCCCN=C(C)N	4.5*	x
COc1ccc(Oc2nc(N3CCCC3)c(Cl)c3c2N(CC2CCCO2)CCS3(=O)=O)cc1 (stereo not given)	9.36*	-1.17
COc1ccccc1C1NC(=O)c2c(sc3c2CCN(C)C3)N1 (stereo not given)	4.5*	-3.12
Cc1nc2c(C)cccn2c(=O)c1Cc1nnc(SCC(=O)Nc2ccc(C(C)C)cc2)n1C	-0.42	-0.62
SMILES	CDC25B-CDK2 inh	HIV TAR-Tat
CC(NC(=O)c1ccc(-n2ccc3ccccc32)s1)c1ccc2c(c1)OCCO2 (stereo not given)	x	1.47
Cc1c(Cl)cccc1N1CSC2=C(C#N)C(c3cccs3)CC(=O)N2C1 (stereo not given)	7.9*	-0.6
COC(=O)Cn1c2ccc(Cl)cc2c2nc3ccccc3nc21	19.3*	0.17
CCN(C(=O)C1CCCN1S(=O)(=O)c1ccc(-c2ccc(=O)[nH]n2)s1)c1ccccc1 (stereo not given)	x	1.6
CC(C)=CC[C@@H](OC(=O)C=C(C)C)C1=CC(=O)c2c(O)ccc(O)c2C1=O	x	22.8*
CN1CCc2c(n(CC(O)CN3C(=O)c4ccccc4S3(=O)=O)c3ccccc23)C1=O (stereo not given)	19.4*	0.59
COC(=O)c1c(NC(=O)c2cc(=O)c3cc(Cl)ccc3o2)sc2c1CCC2	-2.34	-1.44
O=C(/C=C/c1ccccc1)Nc1ccc2c(c1)C(=O)c1ccccc1C2=O	-4.12	x
O=C(Nc1ccc(Cl)c(Cl)c1)Nn1cnnc1	18.3*	x
Cc1occc1-c1nnc2sc(/C=C/c3ccccc3Cl)nn12	1.22	7.7*
COc1cc2ncc(S(=O)(=O)c3ccccc3)c(N3CCCCC3)c2cc1OC	5.93*	-0.26
O=C(O)c1cc(-c2ccco2)nc2ccccc12	x	23.9*
O=C1c2[nH]nc(-c3ccccc3O)c2C(c2ccc(Cl)cc2)N1Cc1ccncc1 (stereo not given)	0.63	-0.28
COC(=O)c1c(C)oc2ccc(NS(=O)(=O)c3ccc(Cl)cc3)cc12	-0.32	0.19
O=C(NCc1cccc(Cl)c1)NC1COc2ccccc2C1 (stereo not given)	x	0.56
COc1ccc(Cn2cc3c(-c4ccccc4)nnc-3c3cc4c(cc32)OCCO4)cc1	7.36*	-4.89
Cc1ccc(-n2nc3ccc(N)cc3n2)cc1	-0.46	-0.96
CC1(C)CC(=O)C2=C(C1)NC(=O)CC2c1cccc2ccccc12 (stereo not given)	-1.29	1.07

Screening data as filed in PubChem.
